# Screens deposited in PubChem by National Center for Advancing Translational Sciences (NCATS).
# IMPase cell inh: cell-permeable inhibitors of inositol monophosphatase (IMPase); CHO-M1 cells, IP1 accumulation, HTRF TR-FRET ratio; inhibition (IP1 accumulation), % at 46.1 µM; P97697; AID 901; 120,000 tested, under 10 active; active = well fitted curve in the direction sought with a large enough effect in the signal ratio, not every such curve was filed as active; inconclusive = small, poorly fitted or top-dose-only effect, or a change in a side signal; inactive = no such curve, though single readings can be large or run the other way; the % refers to the signal ratio;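 note: cells stimulated with carbachol in lithium chloride buffer; plate controls were DMSO basal wells for no effect and reference inhibitor wells for full effect; higher means more IMPase inhibition seen as more IP1 and lower FRET ratio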
#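 Cellular IMPase inhibition is scored as a rise in cytosolic IP1, detected by competitive TR-FRET between d2-labelled IP1 and a europium anti-IP1 antibody. M1-expressing CHO cells were stimulated with carbachol for 30 min at 37C, with lithium (50 mM LiCl) present in the buffer.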
# NPSR antag: neuropeptide S receptor (human) antagonism, cAMP | AID 1461 | CHO-NPSR cells, cAMP TR-FRET, antagonist mode | 220,000 tested, 1% active | Potency, µM (top dose mostly 38.3 µM), for inactives: top-dose activity change, negative = inhibition, most hits filed as inhibitors | Q6W5P4; note: potency is the fitted concentration of half-maximal effect; nearly all actives have a fitted effect of over 50% in size
# Target sequence (Q6W5P4 whole entry, looked up): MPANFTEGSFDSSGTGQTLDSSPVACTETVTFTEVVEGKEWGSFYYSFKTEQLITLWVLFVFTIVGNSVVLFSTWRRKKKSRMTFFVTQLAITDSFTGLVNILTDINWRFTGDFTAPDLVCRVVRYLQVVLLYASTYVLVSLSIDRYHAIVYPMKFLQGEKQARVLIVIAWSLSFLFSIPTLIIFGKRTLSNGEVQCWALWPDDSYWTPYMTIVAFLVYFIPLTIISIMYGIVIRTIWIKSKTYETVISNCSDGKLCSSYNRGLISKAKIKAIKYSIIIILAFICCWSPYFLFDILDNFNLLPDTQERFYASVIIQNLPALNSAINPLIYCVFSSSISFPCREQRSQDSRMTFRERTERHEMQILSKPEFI
# ALDH1A1 block: inhibitors of human aldehyde dehydrogenase 1A1; Purified ALDH1A1, NADH fluorescence, propionaldehyde substrate; Potency, µM (highest dose often 75.3 µM), for the others: at the top dose activity, negative = inhibition, hits mostly inhibitors; 220,000 tested, 7.3% active; active = well fitted inhibition curve with a large enough effect, not every such curve was filed as active; inconclusive = small, poorly fitted or top-dose-only effect, or another doubt; inactive = no such curve, though single readings can be large or run the other way;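 note: potency is the fitted concentration of half-maximal effect; plate controls were no enzyme wells and a reference inhibitor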
# HPGD block: inhibitors of human 15-hydroxyprostaglandin dehydrogenase (HPGD); AID 894; P15428; purified HPGD, NADH fluorescence kinetic, PGE2 substrate; 150,000 tested, 4.3% active; Potency, µM, inactives show top-dose activity change, negative = inhibition, actives largely listed as inhibitors; active = well fitted inhibition curve with a large enough effect, not every such curve was filed as active; inconclusive = small, poorly fitted or top-dose-only effect, or another doubt; inactive = no such curve, though single readings can be large or run the other way; note: potency is the fitted concentration of half-maximal effect
#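 20 nM HPGD preincubated 15 min at room temperature with compound in 50 mM Tris-HCl pH 8, 0.01% Tween 20. Started with 1 mM NAD+ and 30 uM prostaglandin E2; NADH fluorescence (360/450 nm) read 5 times over 30-s intervals, last minus first.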
# IMPase Li cell: IMPase inhibition in cells with lithium potentiation. CHO-M1 cells, IP1 TR-FRET (IP-One), carbachol + lithium. Potency, µM (series often up to 59.4 µM), without a hit: top-dose activity, negative = IMPase inhibition, actives largely listed as inhibitors. 210,000 tested, 0.35% active. AID 1457;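 note: IP1 builds up when IMPase is blocked and the TR-FRET signal falls; potency is the fitted concentration of half-maximal effect; plate controls were basal vehicle for no effect and high inhibitor control for full effect; nearly all actives have a fitted effect of over 50% in size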
#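 Test compounds were applied to CHO-M1 cells previously cultured for 16–30 h at 2000 per well. A small lithium amount accompanied them; after 30 min at 37C, IP1 was quantified by TR-FRET.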
# PNC inhibitor: blocks assembly of the perinucleolar compartment. activity change (PNC), negative = inhibition, % at 10 µM. PC3M PTB-GFP, PNC prevalence imaging, 16 h; hits give low values. 140,000 tested, 3.1% active;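 active = readout at or below -70, meaning at least 70% loss of cells showing the perinucleolar compartment, a nuclear body marking cancer cells; inconclusive = readout between -30 and a set limit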;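 note: plate controls were DMSO wells for no effect and camptothecin positive control wells for full effect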
#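 Compounds are pinned in duplicate onto adhered PC3M cells stably expressing GFP-tagged PTB and incubated 16 h at 37 C. Cells are then fixed, nuclei stained with Hoechst, and PNC-positive cells counted.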
# Active calls of the source: *; u = inconclusive; x = no result given; [ ] = dose if it differs, or a comment. The list is not random: actives were taken first. Their share in the collection is about 11%. Unless noted, calls come from the whole dose curve; as a rule, active = well fitted curve in the direction sought with a large enough effect; inconclusive = small, poorly fitted or top-dose-only effect, or another doubt; inactive = no such curve, though single readings can be large; an effect the other way counts as inactive or inconclusive. Unless noted, % is set by controls: 0 for no effect and ±100 for the full control effect.
SMILES,IMPase cell inh,NPSR antag,ALDH1A1 block,HPGD block,IMPase Li cell,PNC inhibitor
O=C(Cc1csc(N2CCOCC2)n1)N/N=C/c1ccc(O)c(O)c1O,x,-3.3%,7.51µM*,x,21.5%,x
Cc1cc(C(C)(C)C)ccc1OCCn1ccnc1,10.8,-3.3%[46.1 µM],2.4%,-21.2%,-4.5%[38.3 µM],-20.4
CN(C)c1ccc(/C=[N+](\[O-])C2N(c3ccccc3)C(=S)SC2(C)C)cc1 (stereo not drawn),x,-2.0%,22.4µM*,-11.7%,20.2%,-19.9
CCN(CC)C1=CC(=O)OC12CCCCC2,10.5,11.3%[46.1 µM],14.1µM*,35.5µM*,-0.2%[38.3 µM],23.3
CCOCCCNC(=S)N1CCN(Cc2ccco2)CC1,x,1.1%,14.1µM*,x,3.8%,x
O=[N+]([O-])C(=C1Nc2ccccc2N1)C(Cl)=C(Cl)Cl,x,21.9%,6.31µM*,x,3.0%,x
O=C(O)C(C(=O)O)=C1C2CC3CC(C2)CC1C3,x,9.0%,x,x,x,x
c1cc2c3c(cccc3c1)NC1(CCCCCC1)N2,6.4[1.84 µM],-14.7%[46.1 µM],3.16µM*,u,31.8%[38.3 µM],37.5
O=C(OC[C@@H](O)CO)c1ccccc1Nc1ccnc2cc(Cl)ccc12,3.8[20.6 µM],x,6.4%[20.9 µM],-6.9%,4.9%,x
CCCCOc1ccc(C)cc1CN(CCO)CCO,1.7,-6.1%[46.1 µM],-7.3%,-14.6%,-11.2%[38.3 µM],u
COc1cc(/C=C2/SC(=Nc3ccc(O)cc3)NC2=O)ccc1O,x,41.6%,-5.2%,x,x,x
C=CCOC(=O)c1cc(-c2ccc(/C=C3\C(=O)NC(=O)C(C#N)=C3C)o2)ccc1Cl,-0.6,-12.7%[46.1 µM],10µM*,15.8µM*,-2.6%[38.3 µM],u
O=C(O)CSc1c(-c2cccs2)[nH]c2ccccc12,x,2.7%,5.8%,-11.3%,1.8%,u
COc1cccc2[nH]c(C(=O)NN)c(N)c12,x,27.6%,28.2µM*,x,x,x
COC(=O)C(NC(C)=O)(Nc1ccc(Br)cn1)C(F)(F)F (stereo not drawn),6.4,-22.9%[46.1 µM],7.08µM*,-4.8%,8.2%[38.3 µM],13.0
Cc1nnc(Nc2ccc(C(=O)N3CCOCC3)cc2)c2ccccc12,-7.2,15.4%[46.1 µM],9.5%,15.8µM*,21.8%[38.3 µM],6.9
Fc1ccc(C(c2ccc(F)cc2)N2CCN(C/C=C/c3ccccc3)CC2)cc1,x,u,-3.9%,-9.5%,19.3%,-2.5
COc1cccc(/C=N/Nc2nccnc2Cl)c1O,x,-2.7%,5.5%,x,13.1%,x
CC(C)NC(=O)CCS(=O)(=O)c1cccc2nonc12,5.8,-10.4%[46.1 µM],25.1µM*,-5.1%,10.8%[38.3 µM],12.7
CC(C)CC(c1nnnn1C1CCCC1)N1CCN(C(=O)c2ccco2)CC1 (stereo not drawn),3.8,-14.7%[46.1 µM],8.91µM*,-6.0%,36.0%[38.3 µM],0.6
CCC(C)(C)n1nnnc1C(c1cc2ccc(C)cc2[nH]c1=O)N(Cc1cccnc1)Cc1ccco1 (stereo not drawn),-4.0,-13.0%[46.1 µM],u,-6.2%,13.2%,-12.3
c1ccc2c(c1)CCN(Cc1nnnn1Cc1ccc3c(c1)OCO3)C2,u,-5.5%[46.1 µM],u,-5.2%,7.5%,u
N#Cc1c(N(CCO)CCO)nc(N)c2c(N)nc3c(c12)CC(=O)N3Cc1cccs1,x,8.9%[7.67 µM],x,x,x,x
CCN(CC)S(=O)(=O)c1ccc(C(=O)Nc2cc3oc4ccccc4c3cc2OC)cc1,x,-10.5%,u,-13.4%,-6.5%,12.0
O=C(NC1CCCCCC1)C(=S)NCc1ccccc1,x,-32.9%,25.1µM*,x,7.4%,x
O=C1COc2ccc(C(=O)COC(=O)c3cnc(Cl)c(Cl)c3)cc2N1,x,-27.6%,1.26µM*,x,18.2%,x
N#Cc1cccc(CS(=O)(=O)c2nnnn2C2CCCCC2)c1,x,x,25.1µM*,-9.8%,10.3%,x
O=C(CSc1nnnn1-c1ccc(Cl)cc1)NC(=O)Nc1ccc2c(c1)OCCO2,16.0,-18.8%[46.1 µM],-1.1%,-10.6%,8.8%,11.4
CS(=O)(=O)Nc1ccc(C(=O)NCc2cccnc2)cc1,-0.5,-7.7%[46.1 µM],20.2%,-12.8%,22.6%[38.3 µM],6.9
